Several values for one entry are separate records, joined by “and”; a condition that tells them apart may be missing. Equal values may be shown once. Screen size: about 5,500 compounds; about 2,000 (36%) were called active. About 18% were inconclusive and are not listed. Cut-off read from the data, not from the text of the source: active = normalized growth mostly below about 0.91 (no sharp cut-off); inconclusive = no clear call, values can overlap the other calls; inactive = mostly above about 0.92. The list shows a part of the results.
Assay: chemical genetic growth profiling, strain panel (AID 1159580);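 note: tested at 20 µM; growth read once vehicle control cultures reached saturation at 30 °C; 1 = growth at the plate median or of vehicle wells; lower values mean less growth of the strain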
Conditions: S. cerevisiae deletion strains, growth OD

Measured: normalized growth

C1CCc2nnnn2CC1
inactive: locus YAL013W, strain DEP1, active compounds read low 1.01 | locus YAL021C, strain ccr4, active compounds read low 1.01 | locus YAL026C, strain drs2, active compounds read low 1.01 | locus YAL030W, strain snc1, active compounds read low 1 | locus YAL040C, strain CLN3, active compounds read low 0.98 | locus YBL061C, strain skt5, active compounds read low 1.01 | locus YBR009C, strain hhf1, active compounds read low 1.01 | locus YBR021W, strain FUR4, active compounds read low 1.01 | locus YBR023C, strain chs3, active compounds read low 1.01 | locus YBR171W, strain sec66, active compounds read low 1.01 | locus YBR229C, strain ROT2, active compounds read low 1.01 | locus YBR231C, strain swc5, active compounds read low 1 | locus YBR279W, strain paf1, active compounds read low 1.01 | locus YCL011C, strain gbp2, active compounds read low 1 | locus YCL016C, strain dcc1, active compounds read low 1 | locus YCL029C, strain bik1, active compounds read low 1.03 | locus YCL061C, strain MRC1 (second series), active compounds read low 1 | locus YCL061C, strain MRC1, active compounds read low 0.998 | locus YCL069W, strain vba3, active compounds read low 1 | locus YCR088W, strain abp1, active compounds read low 1.02 | locus YDL005C, strain med2, active compounds read low 0.999 | locus YDL035C, strain GPR1, active compounds read low 1.01 | locus YDL040C, strain nat1, active compounds read low 1 | locus YDL074C, strain BRE1, active compounds read low 1.03 | locus YDL101C, strain DUN1, active compounds read low 1.03 | locus YDL134C, strain PPH21, active compounds read low 1.01 | locus YDL185W, strain tfp1, active compounds read low 1.01 | locus YDL192W, strain arf1, active compounds read low 1.01 | locus YDR001C, strain nth1, active compounds read low 1.01 | locus YDR069C, strain doa4, active compounds read low 1.01 | locus YDR101C, strain arx1, active compounds read low 1.01 | locus YDR137W, strain rgp1, active compounds read low 1.02 | locus YDR150W, strain NUM1, active compounds read low 1.01 and 1 | locus YDR159W, strain sac3, active compounds read low 1 | locus YDR162C, strain NBP2, active compounds read low 0.994 | locus YDR195W, strain ref2 0.985 | locus YDR297W, strain sur2, active compounds read low 1.02 | locus YDR318W, strain mcm21, active compounds read low 1.02 | locus YDR334W, strain swr1, active compounds read low 1.01 | locus YDR335W, strain msn5, active compounds read low 1.01 | locus YDR363W, strain ESC2, active compounds read low 1.01 | locus YDR388W, active compounds read low 1 | locus YDR392W, strain spt3, active compounds read low 1.03 | locus YDR502C, strain sam2, active compounds read low 1 | locus YEL003W, strain gim4, active compounds read low 1.01 | locus YEL037C, strain rad23, active compounds read low 1 | locus YEL061C, strain CIN8 (second series), active compounds read low 1.01 | locus YEL061C, strain CIN8, active compounds read low 1.01 | locus YER002W, strain NOP16, active compounds read low 1.01 | locus YER015W, strain faa2, active compounds read low 1 | locus YER016W, strain bim1, active compounds read low 1.01 | locus YER110C, active compounds read low 1.02 | locus YER111C, strain swi4, active compounds read low 1 | locus YER155C, strain BEM2 (second series), active compounds read low 1.02 | locus YER155C, strain BEM2, active compounds read low 1 | locus YER167W, strain BCK2, active compounds read low 1 | locus YFR010W, strain ubp6, active compounds read low 1.01 | locus YGL078C, strain dbp3, active compounds read low 1 | locus YGL086W, strain mad1, active compounds read low 0.99 | locus YGL173C, strain kem1, active compounds read low 1.02 | locus YGL227W, strain vid30, active compounds read low 1 | locus YGL240W, strain doc1, active compounds read low 1.01 | locus YGL248W, strain PDE1, active compounds read low 1.01 | locus YGL253W, strain hxk2, active compounds read low 1 | locus YGR078C, strain PAC10, active compounds read low 1 and 1.03 | locus YGR135W, strain pre9, active compounds read low 1.03 | locus YGR229C, strain SMI1, active compounds read low 0.969 and 1.01 | locus YGR252W, strain gcn5, active compounds read low 0.941 | locus YHR013C, strain ard1, active compounds read low 1.02 | locus YHR027C, strain rpn1, active compounds read low 1.01 | locus YHR030C, strain SLT2, active compounds read low 1.01 and 0.966 | locus YHR079C, strain IRE1 (second series), active compounds read low 1.02 | locus YHR079C, strain IRE1, active compounds read low 0.964 | locus YHR094C, strain hxt1, active compounds read low 1.01 | locus YHR129C, strain ARP1, active compounds read low 1.02 | locus YHR142W, strain chs7, active compounds read low 1.01 | locus YHR200W, strain rpn10, active compounds read low 1.01 | locus YIL066C, strain RNR3, active compounds read low 1.02 | locus YIL073C, strain SPO22, active compounds read low 1.01 | locus YIL125W, strain kgd1, active compounds read low 1 | locus YIR030C, strain dcg1, active compounds read low 1.01 | locus YJL092W, strain hpr5, active compounds read low 1 | locus YJL095W, strain BCK1 (second series), active compounds read low 1 | locus YJL095W, strain BCK1, active compounds read low 1.02 and 0.967 | locus YJL115W, strain asf1, active compounds read low 0.993 | locus YJL129C, strain trk1, active compounds read low 1.01 | locus YJL134W, strain LCB3, active compounds read low 1.01 | locus YJL154C, strain vps35, active compounds read low 1 | locus YJL164C, strain tpk1, active compounds read low 1 | locus YJL166W, strain qcr8, active compounds read low 1.01 | locus YJL168C, strain set2, active compounds read low 1.01 | locus YJL187C, strain SWE1 (second series), active compounds read low 1.04 | locus YJL187C, strain SWE1, active compounds read low 1.02 | locus YJR043C, strain POL32, active compounds read low 1.01 | locus YJR066W, strain TOR1, active compounds read low 0.921

Source: PubChem BioAssay AID1159580 (chemical genetic matrix, 2015)
